Results on 40 molecules are retold here after PubChem BioAssay (Tox21).

Activity calls are given as the source filed them. Calls follow the shape of the dose curve; as a rule, active = well fitted curve in the direction sought with a large enough effect in the repeat runs; inconclusive = weak or mixed curves; inactive = flat fitted curve, though single readings scatter.

The nature of this test: qHTS assay to test for compound auto fluorescence at 590 nm (red) in HEK293 cells (AID 720679). The following applies: red autofluorescence 540/590 nm; series mostly up to 91.3 µM. An excerpt: National Center for Advancing Translational Sciences [NCATS]
NIH Chemical Genomics Center [NCGC]
U.S. Environmental Protection Agency [EPA]
National Institutes of Environmental Health Sciences [NIEHS]
National Toxicology Program [NTP]
U.S. Food and Drug Administration [FDA]
Compound auto fluorescence often interferes with screening of the compound library against various biological targets and signaling pathways. Some of these compounds may have fluorophoric properties. Such properties may interfere with the assay outputs resulting in false positives and/or negatives. To decrease such complications and ensure the compound activities are relevant in terms of biological response, the Tox21 10K compound library was screened for auto fluorescence.
From the fluorophores used as reporter signals in our screening assays, the auto fluorescence equivalencies of compounds against three fluorophores have been evaluated: Triamterene, Fluorescein and Rose Bengal sodium for blue, green and red fluorescence, respectively. The fluorescence intensities were measured using Excitation/Emission wavelengths at 405/460nm, 485/535nm and 540/590nm for blue, green and red labels, respectively. This assay includes the red fluorescence data.
Tox21 Assay Protocol Summary:
2,000 HEK293 cells in 5 uL of culture medium containing 10% dialyzed FBS per well were dispensed into black wall/clear bottom 1536-well plates using a Multidrop Combi Dispenser (Thermo Scientific). The assay plates were incubated for 4-5 hr at 37C to allow cell attachment to the well bottom, followed by the transfer of 23 nL compound or DMSO vehicle by a pintool work station (Kalypsys, San Diego, CA). After the assay plates were incubated overnight at 37C and 5% CO2, fluorescence intensities in the assay plates were measured by an Envision (PerkinElmer, Shelton, CT) plate reader using three labels for measuring blue, green and red fluorescence at […] 460, 535 and 590nm respectively.
As to `CC(Cl)C(C)Cl` (stereo not given), the result was inactive. For `Brc1ccc(Oc2ccccc2)cc1`, the result was inactive. The entry for `Clc1cccc2ccccc12` is “inactive”; for `NC(=O)C(Cl)(Cl)Cl` it is “inactive”; for `CCCCCC[N+](=O)[O-]` it is “inactive”. On to `O=S1OC[C@@H]2[C@H](CO1)[C@]1(Cl)C(Cl)=C(Cl)[C@@]2(Cl)C1(Cl)Cl` (stereo not given in full), for which the result was inactive.

For `CC(C)(CCl)C(=O)Cl`, the molecule was called inactive. To `CC(=O)CCC(C)=O` belongs “inactive”; to `C/C=C/C=O`, “inactive”. As to `CCC(Cl)CCl` (stereo not given), the outcome was inactive.

For `O=S(=O)(Cl)c1ccccc1`, the call was inactive. To `COc1cc(Cl)c(OC)cc1Cl` belongs “inactive”.

In the case of `CCc1ccc(C(=O)NN(C(=O)c2cc(C)cc(C)c2)C(C)(C)C)cc1`, the molecule was classed as inactive. As for `O=C(NC(=O)c1c(F)cccc1F)Nc1cc(Cl)c(Oc2ncc(C(F)(F)F)cc2Cl)c(Cl)c1`, the outcome was inactive. The entry for `C(=NC1CCCCC1)=NC1CCCCC1` is “inactive”; for `C=COC(C)=O` it is “inactive”; for `COC(=O)C(Br)CBr` (stereo not given) it is “inactive”. The entry for `CCC(Br)(CC)C(=O)NC(N)=O` is “inactive”; for `CCCCC(CC)COP(=O)(Oc1ccccc1)Oc1ccccc1` (stereo not given) it is “inactive”; for `COC(=O)c1cncn1C(C)c1ccccc1` (stereo not given) it is “inactive”.

Take `CC1(C)[C@H](C=C(Cl)Cl)[C@@H]1C(=O)O[C@@H](C#N)c1cccc(Oc2ccccc2)c1`: the outcome was inactive.

`COCC(C)N(C(=O)CCl)c1c(C)csc1C` (stereo not given): the call was inactive. Turning to `C=CCCl`, the outcome was inactive. The entry for `O=C1CN=C(c2ccccc2)c2cc(Cl)ccc2N1CC1CC1` is “inactive”; for `Oc1ccc(Cl)c(Cl)c1Cl` it is “inactive”; for `O=C(NCc1cccnc1)Nc1ccc([N+](=O)[O-])cc1` it is “inactive”. As to `O=C(O)C1(c2ccc3c(c2)OC[C@H](Cc2ccc(-c4ccccc4)cc2)[C@H]3O)CCCC1`, the outcome was inactive. The entry for `CC(O)(CS(=O)(=O)c1ccc(F)cc1)C(=O)Nc1ccc(C#N)c(C(F)(F)F)c1` (stereo not given) is “inactive”; for `COc1nn(C(=O)NS(=O)(=O)c2ccccc2OC(F)(F)F)c(=O)n1C` it is “inactive”; for `O=[N+]([O-])c1ccc(F)c([N+](=O)[O-])c1` it is “inactive”. Turning to `c1ccc(C2CC2)c(OCC2=NCCN2)c1`, the result was inactive. On to `C=CC(C)=O`, for which the call was inactive. The entry for `CCN(C)N=O` is “inactive”. To `Cc1ccc(N)cc1C` belongs “inactive”; to `COP(=S)(OC)Oc1cc(Cl)c(I)cc1Cl`, “inactive”. To `C=C(C#N)CCC#N` belongs “inactive”. Turning to `O=C=Nc1ccc(Cl)cc1`, the outcome was inactive. On to `CCOP(=O)(OCC)O/C(=C/Cl)c1ccc(Cl)cc1Cl`, for which the result was inactive.

Take `[CH3][Sn]([CH3])([Cl])[Cl]`: the outcome was inactive.

As to `BrCCCCBr`, the molecule was called inactive.
